Rows were chosen to be rich in hits. Some 12% of all compounds tested hit in one or more screens of this group.
Pf growth 48h – Primary qHTS for delayed death inhibitors of the malarial parasite plastid, 48 hour incubation; P. falciparum luciferase growth in erythrocytes, 48 h; Potency, µM (highest dose often 28.7 µM), for inactives: at the highest dose activity change, negative = inhibition, hits mostly inhibitors; actives 5.9% (n = 310,000); also: % is scaled to controls: 0 for no effect and ±100 for the full control effect
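Parasite viability was followed by luminescence of a genomically integrated firefly luciferase. Cultures held 0.1% parasitemia at 2% hematocrit (final), incubated under 5% CO2 at 37 C.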
SARS PLP yeast – qHTS of Yeast-based Assay for SARS-CoV PLP. Potency, µM (series often up to 32.9 µM), for the others: at the top dose activity, positive = growth rescue, actives largely listed as activators. S. cerevisiae expressing SARS-CoV PLpro, growth rescue. actives 0.19% (n = 330,000). AID 485353, 2010; calls by dose curve; also: 0% is about no effect; nearly all actives have a fitted effect of over 55% in size
AmpC inh no detg – qHTS Inhibitors of AmpC Beta-Lactamase (assay without detergent); P00811; AmpC nitrocefin hydrolysis, absorbance 480 nm, 0.0001% Triton; Potency, µM (series often up to 57.1 µM), for the others: at the highest dose activity change, negative = inhibition, actives largely listed as inhibitors; actives 0.52% (n = 330,000);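 also: plate controls were no compound for no effect and no enzyme for full effect; nearly all actives have a fitted effect of over 20% in size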
Target sequence (P00811 whole entry, looked up): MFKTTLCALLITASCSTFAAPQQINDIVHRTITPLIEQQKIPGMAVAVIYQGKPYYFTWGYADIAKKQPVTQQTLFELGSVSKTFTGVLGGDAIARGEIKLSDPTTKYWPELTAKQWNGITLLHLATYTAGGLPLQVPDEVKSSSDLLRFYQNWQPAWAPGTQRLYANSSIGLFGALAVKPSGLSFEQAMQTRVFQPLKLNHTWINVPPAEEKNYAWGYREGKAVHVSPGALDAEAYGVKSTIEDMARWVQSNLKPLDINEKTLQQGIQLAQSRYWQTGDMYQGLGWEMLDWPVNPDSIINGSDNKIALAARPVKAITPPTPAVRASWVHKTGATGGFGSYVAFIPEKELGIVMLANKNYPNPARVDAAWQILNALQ
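20 mM phosphate pH 7.0 + 0.01% (detergent screen) or 0.0001% Triton X-100; 5.3 nM AmpC reagent; cpd preinc 15 min RT; nitrocefin (800 uM stock) to start; A480 q20 s × 4 min; Activity was normalised to no-enzyme and no-compound control wells.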
Pf growth 96h – Primary qHTS for delayed death inhibitors of the malarial parasite plastid, 96 hour incubation; P. falciparum luciferase reporter growth, 96 h; Potency, µM (series often up to 28.7 µM), for inactives: top-dose activity change, negative = inhibition, most hits filed as inhibitors; actives 6.9% (n = 320,000); also: % is scaled to controls: 0 for no effect and ±100 for the full control effect
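Readout is luminescence from an integrated firefly luciferase in P. falciparum. Red cells, 2% hematocrit and 0.05% parasitemia final, were cultured with compound through two parasite generations (96 hours) at 37 C, 5% CO2.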
Sm TGR block – qHTS Assay for the Inhibitors of Schistosoma Mansoni Peroxiredoxins; Schistosoma mansoni thioredoxin glutathione reductase (TGR), Q962Y6; purified TGR, DTNB reduction, TNB absorbance 405 nm; Potency, µM (doses to about 114 µM), for the others: at the top dose activity change, negative = inhibition, most hits filed as inhibitors; actives 3% (n = 360,000); AID 485364, 2010; also: % is scaled to controls: 0 for no effect and ±100 for the full control effect; nearly all actives have a fitted effect of over 60% in size
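First, TGR (20 nM dispensed) and NADPH were mixed with compound. Second, a 15 min room-temperature incubation followed. Third, further NADPH and then DTNB were added to start the reaction. Finally, TNB absorbance was monitored kinetically.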
AmpC detergent – qHTS Inhibitors of AmpC Beta-Lactamase (assay with detergent). P00811. AmpC hydrolysis of nitrocefin, absorbance 480 nm, 0.01% Triton. Potency, µM (top dose mostly 114 µM), without a hit: at the highest dose activity change, negative = inhibition, most hits filed as inhibitors. actives 0.041% (n = 370,000). AID 485294, 2010;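 also: 0% = no-compound wells and -100% = no-enzyme wells; nearly all actives have a fitted effect of over 25% in size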
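20 mM phosphate pH 7.0 + 0.01% (detergent screen) or 0.0001% Triton X-100; 5.3 nM AmpC reagent; cpd preinc 15 min RT; nitrocefin (800 uM stock) to start; A480 q20 s × 4 min; Activity was normalised to no-enzyme and no-compound control wells.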
Starred values were filed as active, the others as inactive; ? = inconclusive; · = no result given; [ ] = dose if it differs, or a comment. Unless noted, calls follow the shape of the dose curve; as a rule, active = well fitted curve in the direction sought with a large enough effect; inconclusive = small, poorly fitted or top-dose-only effect, or another doubt; inactive = no such curve, though single readings can be large; an effect the other way counts as inactive or inconclusive. Potency is read from the fitted curve at half-maximal effect.

SMILES | Pf growth 48h | SARS PLP yeast | AmpC inh no detg | Pf growth 96h | Sm TGR block | AmpC detergent
CC(C)Cn1c(=O)c2sccc2n2c(CCCC(=O)NC3CCCCC3)nnc12 | · | · | · | · | 7% | 7%
COc1cccc(-c2nc(Oc3cc(C)cc(C)c3)c3ccccc3n2)c1O | 30% | 17% | -25% | -6% | -5% | ?
CCCN(CCC)C(=S)NC(=O)c1ccc(-c2ccccc2)cc1 | ? | -27% | -46% | ? | -9% | -9%
C=CCn1c(SC(F)F)nc2scc(-c3ccco3)c2c1=O | 2% | -8% | -23% | 5% | 50µM* | ?
Cc1ccc(C(=O)NCc2ccccc2)cc1NC(=O)c1nsc2ccccc12 | · | · | · | · | -3% | 3%
C/C(=N\NC(=O)c1nnn(-c2nonc2N)c1CN(C)c1ccccc1)c1ccc(O)cc1 | 5% | -1% | 25µM* | 26% | -6% | -1%
Cc1oc2ccc(O)c(CN3CCCC(C)C3)c2c1C(=O)Nc1ccccc1 (stereo not drawn) | · | · | · | · | 14% | 22%
COc1ccc(-c2nc(N)ncc2-c2ccc(OC)c(OC)c2)c(O)c1 | -7% | -2% | -17% | -3% | -15% | -1%
CCn1cc(C(=O)O)c(=O)c2cnc(N3CCN(C(=S)Nc4ccc(F)cc4)CC3)nc21 | ? | 1% | -11% | 0.93µM* | 2% | 7%
Cn1ccnc1SCCNC(=O)CCc1nnc(CCCCc2ccccc2)o1 | -23% | -1% | 66% | ? | 0% | 9%
CCOC(=O)c1cnn(Cc2cccc(Cl)c2)c1C | 13µM* | 0% | 20% | ? | -2% | 1%
CCN(CC)c1ccc(CNc2nnnn2C)cc1 | -1% | -6% | 7% | ? | 10% | 0%
Cc1ccc(NC(=O)c2ccc(CNS(=O)(=O)c3ccc4c(c3)C(C)(C)C(=O)N4C)cc2)cc1C | · | · | · | · | 1% | 13%
COc1ccc(NC(=O)C(CCCCNC(=O)OC(C)(C)C)NC(=O)OCc2ccccc2)cc1 (stereo not drawn) | ? | 4% | -19% | 0.59µM* | -11% | -10%
O=S(=O)(c1ccc(-c2csc(Nc3ccc(F)cc3)n2)cc1)N1CCCC1 | 17% | 8% | 8.9µM* | 163% | -17% | -3%
Cc1ccc(N2C(=O)NC(=O)/C(=C\c3ccsc3)C2=O)cc1C | 5% | 2% | -49% | 7.4µM* | -17% | ?
COc1ccc(C2C(C#N)=C(N)N(Nc3ccccc3)C3=C2C(=O)CC(C)(C)C3)cc1C (stereo not drawn) | ? | -3% | -41% | ? | -27% | -8%
CCN(CC)S(=O)(=O)c1cccc(-c2nnc(SCCCC(=O)c3ccc(F)cc3)o2)c1 | 9.3µM* | 0% | 0% | 0% | 12% | -15%
CC1CCC(NC(=O)N(CCCl)N=O)CC1 (stereo not drawn) | 5.4µM* | · | · | 6.7µM* | · | ·
COc1ccc(-c2sc3ccc(N4CCOCC4)cc3c2C#CCCO)cc1 | · | 0% | 172% | · | · | ·
CCOC(=O)C1(CC2CC2)CCN(Cc2ccc(O)c(Cl)c2)CC1 | 4.1µM* | 0% | -43% | -11% | -1% | 5%
CC1Cc2cc(S(=O)(=O)N3CCN(C)CC3)ccc2N1C(=O)C1CC1 (stereo not drawn) | ? | 0% | 3% | 5.9µM* | 6% | -9%
CCN1CCN(c2cc(C)c3cc(NC(=O)c4cc(OC)c(OC)c(OC)c4)ccc3n2)CC1 | · | · | · | · | -7% | -9%
O=C(Cn1nc(C(=O)O)c2ccccc2c1=O)Nc1ccc(Br)cc1 | 14% | 2% | -18% | 10% | -10% | 6%
COC(=O)c1ccc(C23CC4(C2)[C@H](CN(CC2CCCCC2)[C@@H]4c2ccccc2)C3c2ccc(Cl)nc2)cc1 (stereo partly drawn) | 9.3µM* | 0% | 6% | 9.3µM* | -27% | 4%
SMILES | Pf growth 48h | SARS PLP yeast | AmpC inh no detg | Pf growth 96h | Sm TGR block | AmpC detergent
CCc1ccccc1N1CCN(S(=O)(=O)c2cc(OC)ccc2OC)CC1 | -12% | -5% | -11% | 10µM* | 2% | -4%
CCN1CCCc2cc(CN(CCN3CCOCC3)C(=S)Nc3ccc(OC)cc3)ccc21 | -11% | -2% | 18% | 5.9µM* | 15% | 4%
CN(C)CCCN(C(=O)c1ccc2c(c1)CCCC2)c1nc2ccc(Cl)cc2s1 | 8.3µM* | -36% | 191% | 1.9µM* | 0% | -11%
CCOc1ccc(OCc2ccc(C(=O)N3CCCC3)o2)cc1 | -7% | -16% | ? | 63% | -6% | ?
COc1cccc(NC(=O)CCCOc2cc(=O)n(C)c3ccccc23)c1 | -11% | 2% | 48% | 30% | -2% | -2%
COc1ccc(OC)c(CNC(=O)CCCn2nc(C)c3c(C)n(-c4ccc(C)cc4)nc3c2=O)c1 | · | · | · | · | -12% | 1%
CCCCS(=O)(=O)N1CN(S(=O)(=O)CCCC)C2NC(=O)NC21 (stereo not drawn) | 36% | 27% | 11% | 114% | 35µM* | 2%
O=C(NCc1ccc(F)cc1)C(=O)Nc1nc(C23CC4CC(CC(C4)C2)C3)cs1 | 12µM* | -11% | -34% | -29% | 84% | 4%
Fc1cc2ncn(Cc3ccccc3)c2cc1F | -15% | 1% | -16% | -3%[5.75 µM] | 56µM* | ?
COc1ccc(OC)c(N(C(=O)c2snc(C(N)=O)c2N)C(C(=O)NCc2ccccc2)c2ccc(O)cc2)c1 (stereo not drawn) | 10µM* | 0% | 2% | 13µM* | -25% | 2%
COc1cc(SC#N)ccc1N=Cc1c(C)[nH]n(-c2cccc3ccccc23)c1=O | 9.3µM* | 1% | 4% | 0.74µM* | -3% | -9%
COC(=O)CCC(=O)OC1(C)C(=O)C=C2C=C(C3CC3)N(C3CCCCC3)C=C2C1=O (stereo not drawn) | ? | 3% | 72% | ? | -1% | -1%
CC(=O)N1CCC(=NNc2ccnc3cc(Cl)ccc23)CC1 | 1.9µM* | -6% | 19% | 2.6µM* | ? | 3%
Cc1c(C(=O)NC2CCCCC2C)oc2ccccc12 (stereo not drawn) | 5% | -13% | -1% | -28% | 0.56µM* | 0%
CCc1nc(SCc2ccccc2C#N)n[nH]1 | -12% | 1% | -7% | 9.3µM* | -9% | 1%
O=C(CSc1nc2c([nH]c3ccccc32)c(=O)n1-c1cccc(C(F)(F)F)c1)N1CCCC1 | · | · | · | · | -3% | 1%

From PubChem
